ALDH1A1 inh = qHTS Assay for Inhibitors of Aldehyde Dehydrogenase 1 (ALDH1A1); Aldehyde dehydrogenase 1A1 (Homo sapiens), P00352; Purified ALDH1A1, NADH fluorescence, propionaldehyde substrate; Potency, µM (titrated, usually from 75.3 µM), for the others: top-dose activity, negative = inhibition, hits mostly inhibitors; hit rate 7.3% among 220,000; AID 1030, 2008; active = well fitted inhibition curve with a large enough effect, not every such curve was filed as active; inconclusive = small, poorly fitted or top-dose-only effect, or another doubt; inactive = no such curve, though single readings can be large or run the other way;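 note: plate controls were no enzyme wells and a reference inhibitor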
HPGD block = qHTS Assay for Inhibitors of HPGD (15-Hydroxyprostaglandin Dehydrogenase) | 15-hydroxyprostaglandin dehydrogenase [NAD(+)] (Homo sapiens), P15428 | purified HPGD, NADH fluorescence kinetic, PGE2 substrate | Potency, µM, inactives show at the highest dose activity change, negative = inhibition, hits mostly inhibitors | hit rate 4.3% among 150,000 | AID 894, 2007; active = well fitted inhibition curve with a large enough effect, not every such curve was filed as active; inconclusive = small, poorly fitted or top-dose-only effect, or another doubt; inactive = no such curve, though single readings can be large or run the other way
Target sequence (P15428 whole entry, looked up): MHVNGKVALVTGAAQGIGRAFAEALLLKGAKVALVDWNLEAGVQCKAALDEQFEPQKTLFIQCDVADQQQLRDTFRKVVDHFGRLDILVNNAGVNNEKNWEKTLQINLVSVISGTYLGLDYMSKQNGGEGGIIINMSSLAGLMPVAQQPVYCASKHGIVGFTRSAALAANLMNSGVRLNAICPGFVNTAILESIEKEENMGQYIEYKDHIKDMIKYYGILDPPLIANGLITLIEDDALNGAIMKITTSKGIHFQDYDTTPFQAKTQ
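NADH formation kinetics: reaction with 30 uM PGE2 and 1 mM NAD+ (final), 20 nM enzyme, Tris-HCl pH 8 with Tween 20, after 15 min compound preincubation at room temperature. Fluorescence change, last versus first of five reads.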
Tau fibril FP = qHTS for Inhibitors of Tau Fibril Formation, Fluorescence Polarization; Microtubule-associated protein tau (Homo sapiens), P10636; K18 P301L tau heparin fibrillization, Alexa594 FP, 6 h; Potency, µM (doses to about 57.7 µM), for inactives: top-dose activity, negative = inhibition, actives largely listed as inhibitors; hit rate 0.39% among 280,000; note: nearly all actives have a fitted effect of over 55% in size
Target sequence (P10636 561-689 P618L limits assumed): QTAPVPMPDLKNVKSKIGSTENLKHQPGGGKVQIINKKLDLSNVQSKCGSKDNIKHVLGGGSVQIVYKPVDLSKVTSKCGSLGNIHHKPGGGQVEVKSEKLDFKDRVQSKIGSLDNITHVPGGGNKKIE
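Human tau K18 […] P301L fragment, 15 uM unlabeled plus 0.24 uM Alexa 594-labeled tau (final), with compound and 20 uM heparin in 100 mM sodium acetate pH 7; 6 hr at 37 C, then Alexa 594 FP read.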
Tau fibril ThT = qHTS for Inhibitors of Tau Fibril Formation, Thioflavin T Binding; Microtubule-associated protein tau (Homo sapiens), P10636; recombinant tau K18 P301L, heparin-induced fibrillization, ThT fluorescence; Potency, µM (series often up to 57.4 µM), inactives show at the top dose activity, negative = inhibition, hits mostly inhibitors; hit rate 2.1% among 270,000; AID 1460, 2008; note: nearly all actives have a fitted effect of over 55% in size
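In this qHTS, human K18 P301L tau is incubated with compound and heparin for 6 hr at 37 C, and Thioflavin T fluorescence then reports fibril load.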
Tau fluor counter = Counterscreen qHTS for Inhibitors of Tau Fibril Formation, Fluorescence Polarization; tau K18 P301L Alexa594 fluorescence, heparin fibrillization; Potency, µM (top dose mostly 57.7 µM), for the others: at the top dose activity change, negative = decrease; hit rate 0.93% among 280,000; note: nearly all actives have a fitted effect of over 55% in size
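Human tau K18 P301L (15 uM unlabeled, 0.24 uM Alexa 594-labeled) in 100 mM sodium acetate pH 7 with 20 uM heparin, 6 hr at 37 C. ThT 30 uM added, 1 hr ambient; Alexa 594 FP and total fluorescence read at 555/632 nm.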
JMJD2E inh = qHTS Assay for Inhibitors of Human Jumonji Domain Containing 2E (JMJD2E); Potency, µM (top dose mostly 57.1 µM), for inactives: at the highest dose activity change, negative = inhibition, most hits filed as inhibitors; AID 2147, 2009; hit rate 1.6% among 230,000; JMJD2E catalytic domain, FDH-coupled NADH fluorescence (FDH is formaldehyde dehydrogenase);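 note: 0% = wells with enzyme and -100% = buffer wells without enzyme; nearly all actives have a fitted effect of over 50% in size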
Target sequence (B2RXH2 1-337 limits assumed): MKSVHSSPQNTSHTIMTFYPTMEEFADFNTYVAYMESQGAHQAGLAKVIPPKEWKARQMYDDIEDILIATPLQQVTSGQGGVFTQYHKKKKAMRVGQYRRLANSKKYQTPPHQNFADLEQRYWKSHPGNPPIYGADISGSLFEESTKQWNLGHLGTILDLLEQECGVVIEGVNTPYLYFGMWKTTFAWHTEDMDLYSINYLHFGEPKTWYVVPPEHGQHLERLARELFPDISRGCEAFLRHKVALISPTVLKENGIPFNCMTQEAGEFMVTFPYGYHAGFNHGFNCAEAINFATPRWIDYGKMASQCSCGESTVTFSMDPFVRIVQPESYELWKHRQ
An asterisk follows results filed as active; u = inconclusive; x = no result given; [ ] = dose if it differs, or a comment. The list is not random: actives were taken first. Their share in the collection is about 9.9%. Unless noted, calls come from the whole dose curve; as a rule, active = well fitted curve in the direction sought with a large enough effect; inconclusive = small, poorly fitted or top-dose-only effect, or another doubt; inactive = no such curve, though single readings can be large; an effect the other way counts as inactive or inconclusive. Unless noted, % is set by controls: 0 for no effect and ±100 for the full control effect; potency is the fitted concentration of half-maximal effect.

SMILES | ALDH1A1 inh | HPGD block | Tau fibril FP | Tau fibril ThT | Tau fluor counter | JMJD2E inh
CCc1cc(C(=O)Nc2c(C)nn(Cc3ccc(C)cc3)c2C)no1 | x | x | 2% | -5% | -3% | x
O=C(Nc1c2c(nn1-c1ccc(F)cc1)CS(=O)(=O)C2)C12CC3CC(CC(C3)C1)C2 | 4µM* | -13% | 3% | 4% | -5% | 4%
Cc1cc(=O)oc2ccc(OCC(=O)N3CCc4ccccc43)cc12 | 16µM* | -20% | 2% | -20% | -5% | -13%
C=CCn1c(COC)nnc1SCC(=O)c1ccc(F)cc1 | 11µM* | -23% | -5% | -15% | 12% | u
O=C(NC(=S)NNS(=O)(=O)c1ccccc1)c1ccccc1[N+](=O)[O-] | 28% | 20µM* | 1% | -11% | -16% | 5%
COc1ccc(N(C(=O)c2ccccc2)S(=O)(=O)c2ccc3c(c2)n(C)c(=O)n3C)cc1 | x | x | -2% | -4% | -9% | x
COc1cc2cc3c(N)c(C(=O)NCc4ccco4)sc3nc2cc1OC | 5% | x | -5% | 14µM* | u | u
O=C1CC(NCCC2=CCCCC2)C(=O)N1c1cccc(Cl)c1Cl (stereo unspecified) | 5.6µM* | -15% | -8% | -15% | -16% | -1%
CC1=C(C(=O)OC2CCCC2)C(c2ccc(F)cc2F)CC(=O)N1 (stereo unspecified) | x | x | -10% | -4% | -15% | x
O=[N+]([O-])c1ccc(N/N=C/c2ccc(OCc3cccc4ccccc34)cc2)nc1 | -9% | x | -3% | u | u | 1%
O=C(Oc1ccccc1-c1csnn1)c1cccs1 | 18µM* | x | -6% | -3% | -4% | 1%
COc1ccc(CCCc2nnc(SCC(=O)NN)o2)cc1 | 7.9µM* | x | -5% | -15% | -13% | 7%
Cc1c(C(=O)NCc2ccccc2)c(-c2ccccc2)nn1-c1ccccc1 | u | -8% | 1% | -17% | -14% | -6%
COc1ccc(-c2cn3c(n2)sc2cc(C(=O)Nc4ccc(C)c(C)c4)ccc23)cc1 | x | x | -1% | 4% | -15% | x
O=C(/C=C/C(=O)Oc1ccccc1C(=O)O)Oc1ccccc1C(=O)O | -9% | u | 25µM* | 25µM* | -13% | u
CCOC(=O)CC(=O)Nc1ccc(C(=O)OCC)cc1 | -5% | -12% | 0% | 0% | 4% | 6%
S=c1[nH]nc(C2CC2c2ccc(Cl)cc2)n1-c1ccc(Cl)cc1 (stereo unspecified) | 0% | 5µM* | 9% | u | -28% | 1%
Cc1cc([N+](=O)[O-])ccc1-c1ccc(/C=N/NC(=O)Cc2ccccc2)o1 | 5% | -16% | -5% | u | u | -3%
CCS(=O)(=O)N1Cc2ccccc2CC1C(=O)Nc1nc(C)cs1 (stereo unspecified) | -2% | x | 1% | -5% | -3% | -7%
CCc1ccc(NC(=O)Cn2nnc(-c3ccccc3N)n2)cc1 | x | x | 0% | -13% | u | x
CC(=O)Nc1ccc(S(=O)(=O)N2CCN(CC3CC4C=CC3C4)CC2)cc1 (stereo unspecified) | 4.5µM* | x | u | -7% | -26% | u
Cc1ccc(NS(=O)(=O)c2cc(C(=O)N(C)C)ccc2C)cc1C | -10% | x | 3% | 0% | 1% | -13%
Cc1nc2ccc(S(=O)(=O)N(C)CC(=O)Nc3ccc(Br)c(C)c3)cc2s1 | x | x | u | 5% | -16% | x
Cc1ccc(Cl)cc1N1CCN(C(=O)c2cc(S(=O)(=O)N3CCCC3)cn2C)CC1 | x | x | -14% | 2% | 7% | x
CCc1n[nH]c(=S)n1/N=C/c1c(C)nn(-c2ccccc2)c1Cl | 2% | x | 4% | -12% | -1% | -4%
SMILES | ALDH1A1 inh | HPGD block | Tau fibril FP | Tau fibril ThT | Tau fluor counter | JMJD2E inh
O=C(COc1ccc([N+](=O)[O-])cc1)NNC(=S)NC(=O)c1ccc(Br)cc1 | 8.9µM* | x | -8% | u | -7% | -7%
CCc1cccc(C)c1NC(=O)CN(C)S(=O)(=O)c1cccc2nsnc12 | x | x | -4% | -3% | -6% | x
O=C(NN1C(=O)c2ccccc2C1=O)c1ccc2c(c1)C(=O)N(CC1CCCO1)C2=O (stereo unspecified) | x | x | -4% | x | -5% | -2%
O=C(Cc1csc(N2CCOCC2)n1)N/N=C/c1ccc(O)c(O)c1O | 7.5µM* | x | 32µM* | 16µM* | u | 8.9µM*
CNc1ccnc(-c2cccc(NS(C)(=O)=O)c2)n1 | 20% | x | x | x | x | x
CCN=C(Nc1ccc2c(c1)OCO2)SC1CC(=O)N(c2ccccc2F)C1=O (stereo unspecified) | 18µM* | -5% | -11% | -4% | -24% | 1%
C/C(=N/n1cnnc1)c1cccnc1 | 5% | -9% | -6% | 4% | -1% | 8%
CC(=O)Oc1oc(-c2ccccc2)nc1C=Nc1ccc(N(C)C)cc1 | 0.56µM* | x | -13% | 14µM* | u | 10%
S=C(Nc1cccc(Cl)c1)Nc1ccccc1Oc1ccccc1 | u | -7% | u | -3% | u | 5%
CCOC(=O)C1=C(C)Nc2ncnn2C1c1ccc(N(C)C)cc1 (stereo unspecified) | 18µM* | x | -2% | -11% | -1% | -1%
O=C(CSc1nnc(-c2ccccc2)n1-c1ccc(Cl)cc1)NNC(=S)Nc1ccccc1 | 16µM* | -18% | 7% | 6% | 0% | 3%
Cc1cc(C)c(NC(=O)CSc2nc(=O)n(Cc3ccncc3)c3c2CCC3)c(C)c1 | x | x | -13% | 0% | 4% | x
Cc1ccc(C)c(N2C(=O)N(C)c3ccccc3S2(=O)=O)c1 | x | x | -9% | -11% | -26% | x
Cc1cc2oc(C(=O)Nc3ccc(S(=O)(=O)Nc4nccs4)cc3)cc(=O)c2cc1Cl | -16% | 32µM* | -9% | -7% | u | -1%
O=C(NCc1cccs1)c1ccc2c(c1)N(Cc1ccccc1Cl)C(=O)c1ccccc1S2 | x | x | -15% | 14% | 1% | x
C=CCn1c2ccccc2c2nnc(SCN3C(=O)c4ccccc4C3=O)nc21 | 28µM* | -29% | -7% | u | -20% | -13%
Cc1ccc(C)c(NC(=O)Cn2cnc3c(oc4ccccc43)c2=O)c1 | 7% | x | -2% | 8% | u | -1%
O=C(Cn1nnc(-c2ccccc2)n1)N/N=C/c1cccc([N+](=O)[O-])c1O | 9% | x | 11% | 10µM* | -2% | u
Cc1cc(C)cc(NC(=O)CSc2nc(N)c(NC(=O)c3cccs3)c(=O)[nH]2)c1 | 6% | -8% | -13% | -7% | -3% | 0%

High-throughput results: PubChem, National Center for Advancing Translational Sciences (NCATS)
